Growth inhibition data for ten compounds are collected here from PubChem BioAssay (NCI).

About 79,000 compounds went through this panel and 15% of them were active in at least one assay; those are over-represented in the sample as a whole. Unmarked numbers belong to inactive results. Active and inactive are the calls of the source. No stated cut-off is given here; in the data, active means growth inhibition above about 70%; inactive means the rest.

A short description of experiment [1]: NCI Yeast Anticancer Drug Screen. Data for the rad50 strain (AID 155).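 Further: 0% = growth of vehicle-only cultures of the same strain.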 Conditions: S. cerevisiae rad50 strain growth inhibition, hits give high values. The gist of the method:
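Growth of the mutant yeast was measured after compound exposure and referenced to vehicle-treated cultures.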

Experiment [2] is described as follows: NCI Yeast Anticancer Drug Screen. Data for the mec2-1 strain (AID 157). Conditions: S. cerevisiae mec2-1 strain, hits give high values. The gist of the method:
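Cells of the genetically defined mec2-1 yeast strain are incubated with test compound. Inhibition of growth is calculated against vehicle-treated controls.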

Experiment [3] is described as follows: NCI Yeast Anticancer Drug Screen. Data for the sgs1 mgt1 strain (AID 161).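 Further: 0% = growth of cultures given vehicle only.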 Conditions: S. cerevisiae sgs1 mgt1 strain, hits give high values. The gist of the method:
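Test agents were incubated with a DNA-repair-mutant yeast strain. Growth was then read and compared against vehicle-treated controls.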

Experiment [4] can be described thus: NCI Yeast Anticancer Drug Screen. Data for the cln2 rad14 strain (AID 165).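 Further: 0% = growth equal to vehicle treated cultures.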 Conditions: S. cerevisiae cln2 rad14 strain, hits give high values. In outline:
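The screen exposed genetically defined yeast (cln2 rad14) to test compounds and scored growth inhibition relative to vehicle-treated controls.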

A short description of experiment [5]: NCI Yeast Anticancer Drug Screen. Data for the bub3 strain (AID 167). Particulars: S. cerevisiae bub3 mutant strain, hits give high values. In outline:
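Whole-cell yeast assay. The mutant strain was incubated with compounds, and growth inhibition was determined by comparison with vehicle-treated cells.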

Experiment [6] in a line: NCI Yeast Anticancer Drug Screen. Data for the mlh1 rad18 strain (AID 175). Conditions: S. cerevisiae mlh1 rad18 strain growth inhibition, hits give high values. The gist of the method: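 Compound-treated yeast growth, normalised to vehicle controls. Strain bears defined DNA repair mutations.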
Setting [7] is: at 5.0 µM (retest, dose inferred, filed as 0.5).
[8] abbreviates: at 50.0 µM (retest, dose inferred, filed as 5.0).

For `CC1CCN(CCC(=O)CC(c2ccccc2)c2c(O)c3ccccc3oc2=O)CC1` (stereo not given), the growth inhibition in experiment [1] (setting [7]) is 16%; in experiment [1] (setting [8]), 16%; in experiment [1] (at 50.0 µM) it was 87.3% (active); in experiment [2] (setting [7]), 10%; in experiment [2] (setting [8]), 10%; in experiment [2] (at 50.0 µM), 83.8% (active). Besides, the growth inhibition in experiment [3] (setting [7]) is 12%; in experiment [3] (setting [8]), 12%; in experiment [3] (at 50.0 µM), 88% (active); in experiment [4] (setting [7]), 2%; in experiment [4] (setting [8]), 2%; in experiment [4] (at 50.0 µM), 89.8% (active). The growth inhibition in experiment [5] (setting [7]) is 4%; in experiment [5] (setting [8]) it was 4%; in experiment [5] (at 50.0 µM), 87.7% (active); in experiment [6] (setting [7]), 18%; in experiment [6] (setting [8]), 18%; in experiment [6] (at 50.0 µM) it was 88.3% (active).
For `O=[N+]([O-])c1ccc(CS(=O)(=O)C(Cl)Cl)o1`, the growth inhibition in experiment [1] (setting [7]) is 10%; in experiment [1] (setting [8]), 79% (active); in experiment [1] (at 50.0 µM), 92% (active); in experiment [2] (setting [7]), -1%; in experiment [2] (setting [8]), 52%; in experiment [2] (at 50.0 µM), 59.5%. Besides, the growth inhibition was 3% in experiment [3] (setting [7]); 79% (active) in experiment [3] (setting [8]); 87.9% (active) in experiment [3] (at 50.0 µM); -6% in experiment [4] (setting [7]); 68% in experiment [4] (setting [8]); 78.8% (active) in experiment [4] (at 50.0 µM). The growth inhibition is -7% in experiment [5] (setting [7]); 56% in experiment [5] (setting [8]); 48.1% in experiment [5] (at 50.0 µM); 15% in experiment [6] (setting [7]); 90% (active) in experiment [6] (setting [8]); 95.6% (active) in experiment [6] (at 50.0 µM).
As to `CCC(C)c1cnc(CC(C)C)c(=O)n1O` (stereo not given), the growth inhibition in experiment [1] (setting [7]) is 87% (active); in experiment [1] (setting [8]) it was 99% (active); in experiment [1] (at 50.0 µM) it was 91% (active); in experiment [2] (setting [7]), 26%; in experiment [2] (setting [8]), 99% (active); in experiment [2] (at 50.0 µM), 88.8% (active). The growth inhibition is 75% (active) in experiment [3] (setting [7]); 98% (active) in experiment [3] (setting [8]); 90% (active) in experiment [3] (at 50.0 µM); 68% in experiment [4] (setting [7]); 98% (active) in experiment [4] (setting [8]); 86.3% (active) in experiment [4] (at 50.0 µM). The growth inhibition in experiment [5] (setting [7]) is 59%; in experiment [5] (setting [8]), 98% (active); in experiment [5] (at 50.0 µM) it was 90.7% (active); in experiment [6] (setting [7]), 73% (active); in experiment [6] (setting [8]) it was 99% (active); in experiment [6] (at 50.0 µM) it was 89.6% (active).
On to `CCNC(=O)OOC(C)(C)C`, for which the growth inhibition in experiment [1] (setting [7]) is 16%; in experiment [1] (setting [8]), 93% (active); in experiment [1] (at 50.0 µM), 74.7% (active); in experiment [2] (setting [7]), 6%; in experiment [2] (setting [8]), 83% (active); in experiment [2] (at 50.0 µM), 19.7%. Besides, the growth inhibition in experiment [3] (setting [7]) was 4%; in experiment [3] (setting [8]), 94% (active); in experiment [3] (at 50.0 µM) it was -5.55%; in experiment [4] (setting [7]) it was -2%; in experiment [4] (setting [8]), 77% (active); in experiment [4] (at 50.0 µM) it was -17.8%. Further, the growth inhibition was -2% in experiment [5] (setting [7]); 72% (active) in experiment [5] (setting [8]); 1.45% in experiment [5] (at 50.0 µM); 19% in experiment [6] (setting [7]); 96% (active) in experiment [6] (setting [8]); 21.7% in experiment [6] (at 50.0 µM).
In the case of `O=S(=O)(F)c1ccc(Cl)cc1`, the growth inhibition in experiment [1] (setting [7]) is 22%; in experiment [1] (setting [8]), 97% (active); in experiment [1] (at 50.0 µM) it was 85.5% (active); in experiment [2] (setting [7]), 4%; in experiment [2] (setting [8]), 84% (active); in experiment [2] (at 50.0 µM), 20.9%. Moreover, the growth inhibition in experiment [3] (setting [7]) was 9%; in experiment [3] (setting [8]), 92% (active); in experiment [3] (at 50.0 µM), 82.3% (active); in experiment [4] (setting [7]), 3%; in experiment [4] (setting [8]), 90% (active); in experiment [4] (at 50.0 µM), 49.7%. For the same compound, the growth inhibition in experiment [5] (setting [7]) was 12%; in experiment [5] (setting [8]) it was 97% (active); in experiment [5] (at 50.0 µM), 70.9% (active); in experiment [6] (setting [7]) it was 13%; in experiment [6] (setting [8]), 98% (active); in experiment [6] (at 50.0 µM), 90.8% (active).
Take `NC(=O)/C=C/c1ccc([As]=O)cc1` (stereo not given): the growth inhibition is 1% in experiment [1] (setting [7]); 25% in experiment [1] (setting [8]); 97.8% (active) in experiment [1] (at 50.0 µM); 1% in experiment [2] (setting [7]); 22% in experiment [2] (setting [8]); 98.7% (active) in experiment [2] (at 50.0 µM). Also, the growth inhibition is 0% in experiment [3] (setting [7]); 34% in experiment [3] (setting [8]); 99.3% (active) in experiment [3] (at 50.0 µM); 9% in experiment [4] (setting [7]); 3% in experiment [4] (setting [8]); 96.5% (active) in experiment [4] (at 50.0 µM). For the same compound, the growth inhibition in experiment [5] (setting [7]) is 4%; in experiment [5] (setting [8]) it was 37%; in experiment [5] (at 50.0 µM), 98.7% (active); in experiment [6] (setting [7]), 5%; in experiment [6] (setting [8]), 39%; in experiment [6] (at 50.0 µM), 99% (active).
With `[Cl][Sn]([CH2]c1ccccc1)([CH2]c1ccccc1)[CH2]c1ccccc1`, the growth inhibition in experiment [1] (setting [7]) was 99% (active); in experiment [1] (setting [8]), 98% (active); in experiment [1] (at 50.0 µM), 99% (active); in experiment [2] (setting [7]), 100% (active); in experiment [2] (setting [8]), 99% (active); in experiment [2] (at 50.0 µM), 99.2% (active). Also, the growth inhibition was 100% (active) in experiment [3] (setting [7]); 99% (active) in experiment [3] (setting [8]); 99.3% (active) in experiment [3] (at 50.0 µM); 99% (active) in experiment [4] (setting [7]); 98% (active) in experiment [4] (setting [8]); 98.7% (active) in experiment [4] (at 50.0 µM). The growth inhibition in experiment [5] (setting [7]) was 99% (active); in experiment [5] (setting [8]), 99% (active); in experiment [5] (at 50.0 µM) it was 98.5% (active); in experiment [6] (setting [7]), 99% (active); in experiment [6] (setting [8]) it was 99% (active); in experiment [6] (at 50.0 µM), 99% (active).
For the compound `C[CH2][Sn]1([CH2]C)[O]C2C(OC)OC3COC(c4ccccc4)OC3C2[O]1` (stereo not given), the growth inhibition in experiment [1] (setting [7]) is 77% (active); in experiment [1] (setting [8]), 80% (active); in experiment [1] (at 50.0 µM), 18.4%; in experiment [2] (setting [7]), 42%; in experiment [2] (setting [8]) it was 70% (active); in experiment [2] (at 50.0 µM), 61.2%. Also, the growth inhibition in experiment [3] (setting [7]) is 67%; in experiment [3] (setting [8]), 77% (active); in experiment [3] (at 50.0 µM) it was -9.95%; in experiment [4] (setting [7]), 68%; in experiment [4] (setting [8]), 40%; in experiment [4] (at 50.0 µM) it was -21.4%. In addition, the growth inhibition in experiment [5] (setting [7]) is 69%; in experiment [5] (setting [8]) it was 40%; in experiment [5] (at 50.0 µM), 71.8% (active); in experiment [6] (setting [7]), 53%; in experiment [6] (setting [8]), 54%; in experiment [6] (at 50.0 µM), -16.1%.
As for `O=C(c1ccccc1)c1cc(CN(CCCl)CCCl)c(O)cc1O`, the growth inhibition in experiment [1] (setting [7]) was 0%; in experiment [1] (setting [8]), 32%; in experiment [1] (at 50.0 µM), 54.3%; in experiment [2] (setting [7]), -17%; in experiment [2] (setting [8]), 43%; in experiment [2] (at 50.0 µM), 17.9%. The growth inhibition in experiment [3] (setting [7]) was 7%; in experiment [3] (setting [8]) it was 75% (active); in experiment [3] (at 50.0 µM), 43%; in experiment [4] (setting [7]), -2%; in experiment [4] (setting [8]), -1%; in experiment [4] (at 50.0 µM), 13.2%. Further, the growth inhibition in experiment [5] (setting [7]) is -6%; in experiment [5] (setting [8]) it was -4%; in experiment [5] (at 50.0 µM), 29.3%; in experiment [6] (setting [7]), 11%; in experiment [6] (setting [8]), 86% (active); in experiment [6] (at 50.0 µM) it was 80.3% (active).
As to `Cc1cc[n+](C2=C(Nc3c(C)cccc3C)C(=O)c3ccccc3C2=O)cc1`, the growth inhibition in experiment [1] (setting [7]) is 44%; in experiment [1] (setting [8]), 88% (active); in experiment [1] (at 50.0 µM), 89.7% (active); in experiment [2] (setting [7]) it was 5%; in experiment [2] (setting [8]), 61%; in experiment [2] (at 50.0 µM), 73.2% (active). In addition, the growth inhibition in experiment [3] (setting [7]) is -6%; in experiment [3] (setting [8]) it was 67%; in experiment [3] (at 50.0 µM) it was 68.1%; in experiment [4] (setting [7]) it was -7%; in experiment [4] (setting [8]), 54%; in experiment [4] (at 50.0 µM), 15.2%. For the same compound, the growth inhibition in experiment [5] (setting [7]) was 6%; in experiment [5] (setting [8]), 66%; in experiment [5] (at 50.0 µM) it was 48.4%; in experiment [6] (setting [7]), -1%; in experiment [6] (setting [8]) it was 51%; in experiment [6] (at 50.0 µM), 71.2% (active).
